Experimental data published in ChEMBL document CHEMBL2218924, “A broad activity screen in support of a chemogenomic map for kinase signalling research and drug discovery” (Biochem J, 2013).

Experiments:
[1] = biological target: T1, Aurora kinase C (Homo sapiens) (UniProt Q9UQB9); conditions: at 1 µM
T1 sequence (whole entry): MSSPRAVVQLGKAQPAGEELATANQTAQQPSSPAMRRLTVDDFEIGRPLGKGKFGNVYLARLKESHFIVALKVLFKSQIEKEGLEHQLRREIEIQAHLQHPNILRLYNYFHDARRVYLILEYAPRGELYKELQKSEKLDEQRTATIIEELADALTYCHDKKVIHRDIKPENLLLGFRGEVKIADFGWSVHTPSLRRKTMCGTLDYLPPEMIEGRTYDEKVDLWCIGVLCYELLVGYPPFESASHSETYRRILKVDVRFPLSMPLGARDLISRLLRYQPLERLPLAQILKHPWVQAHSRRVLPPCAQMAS

[2] = biological target: T1, Aurora kinase C (Homo sapiens); conditions: at 10 µM
[3] = biological target: Tyrosine-protein kinase receptor UFO (Homo sapiens) (UniProt P30530); conditions: at 1 µM
[4] = biological target: Tyrosine-protein kinase receptor UFO (Homo sapiens) (UniProt P30530); conditions: at 10 µM
[5] = biological target: Protein-tyrosine kinase 6 (Homo sapiens) (UniProt Q13882); conditions: at 1 µM
[6] = biological target: Protein-tyrosine kinase 6 (Homo sapiens) (UniProt Q13882); conditions: at 10 µM
[7] = biological target: Tyrosine-protein kinase BTK (Homo sapiens) (UniProt Q06187); conditions: at 1 µM
[8] = biological target: Tyrosine-protein kinase BTK (Homo sapiens) (UniProt Q06187); conditions: at 10 µM
[9] = biological target: Tyrosine-protein kinase Blk (Homo sapiens) (UniProt P51451); conditions: at 1 µM
[10] = biological target: Tyrosine-protein kinase Blk (Homo sapiens) (UniProt P51451); conditions: at 10 µM

Sequence of Tyrosine-protein kinase receptor UFO (Homo sapiens) (P30530 whole entry): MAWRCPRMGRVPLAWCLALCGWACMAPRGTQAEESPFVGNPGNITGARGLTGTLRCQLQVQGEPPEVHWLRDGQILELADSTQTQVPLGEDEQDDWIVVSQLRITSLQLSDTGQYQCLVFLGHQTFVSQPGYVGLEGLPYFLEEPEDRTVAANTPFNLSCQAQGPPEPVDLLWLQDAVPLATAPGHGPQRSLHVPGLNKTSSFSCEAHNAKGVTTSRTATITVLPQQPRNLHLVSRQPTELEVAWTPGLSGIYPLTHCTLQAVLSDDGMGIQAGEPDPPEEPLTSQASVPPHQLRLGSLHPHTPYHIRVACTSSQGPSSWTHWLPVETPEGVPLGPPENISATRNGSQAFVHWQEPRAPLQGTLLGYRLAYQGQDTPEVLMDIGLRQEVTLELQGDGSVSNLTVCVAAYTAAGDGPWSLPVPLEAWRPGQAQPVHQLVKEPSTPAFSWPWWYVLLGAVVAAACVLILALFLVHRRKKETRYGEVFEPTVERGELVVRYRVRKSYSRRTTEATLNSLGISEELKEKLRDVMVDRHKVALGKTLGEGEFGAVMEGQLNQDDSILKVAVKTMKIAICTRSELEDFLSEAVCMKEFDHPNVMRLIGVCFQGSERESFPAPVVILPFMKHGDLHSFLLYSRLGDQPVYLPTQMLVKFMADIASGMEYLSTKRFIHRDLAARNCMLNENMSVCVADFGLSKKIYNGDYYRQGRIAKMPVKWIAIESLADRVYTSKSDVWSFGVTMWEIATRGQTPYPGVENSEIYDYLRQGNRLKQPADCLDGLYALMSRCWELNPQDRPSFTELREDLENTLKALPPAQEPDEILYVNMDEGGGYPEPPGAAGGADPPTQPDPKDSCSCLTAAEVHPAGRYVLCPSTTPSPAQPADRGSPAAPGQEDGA
Sequence of Tyrosine-protein kinase BTK (Homo sapiens) (Q06187 whole entry): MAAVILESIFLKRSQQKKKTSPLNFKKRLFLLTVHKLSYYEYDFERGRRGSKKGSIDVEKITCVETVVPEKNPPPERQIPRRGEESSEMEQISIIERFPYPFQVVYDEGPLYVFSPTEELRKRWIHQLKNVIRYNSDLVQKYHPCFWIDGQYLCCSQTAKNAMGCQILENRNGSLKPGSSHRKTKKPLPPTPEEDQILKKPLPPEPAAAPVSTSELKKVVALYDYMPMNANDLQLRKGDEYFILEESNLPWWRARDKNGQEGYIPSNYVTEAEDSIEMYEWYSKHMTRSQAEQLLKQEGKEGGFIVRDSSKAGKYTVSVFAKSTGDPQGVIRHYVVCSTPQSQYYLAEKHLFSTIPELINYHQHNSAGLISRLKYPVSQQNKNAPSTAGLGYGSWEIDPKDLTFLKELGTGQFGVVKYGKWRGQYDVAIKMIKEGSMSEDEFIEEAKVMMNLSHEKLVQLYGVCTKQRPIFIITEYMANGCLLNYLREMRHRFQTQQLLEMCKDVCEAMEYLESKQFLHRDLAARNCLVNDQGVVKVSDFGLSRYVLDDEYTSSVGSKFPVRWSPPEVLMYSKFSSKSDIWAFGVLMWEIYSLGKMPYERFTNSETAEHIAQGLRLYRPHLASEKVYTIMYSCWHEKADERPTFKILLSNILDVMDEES
Sequence of Tyrosine-protein kinase Blk (Homo sapiens) (P51451 2-505 limits assumed): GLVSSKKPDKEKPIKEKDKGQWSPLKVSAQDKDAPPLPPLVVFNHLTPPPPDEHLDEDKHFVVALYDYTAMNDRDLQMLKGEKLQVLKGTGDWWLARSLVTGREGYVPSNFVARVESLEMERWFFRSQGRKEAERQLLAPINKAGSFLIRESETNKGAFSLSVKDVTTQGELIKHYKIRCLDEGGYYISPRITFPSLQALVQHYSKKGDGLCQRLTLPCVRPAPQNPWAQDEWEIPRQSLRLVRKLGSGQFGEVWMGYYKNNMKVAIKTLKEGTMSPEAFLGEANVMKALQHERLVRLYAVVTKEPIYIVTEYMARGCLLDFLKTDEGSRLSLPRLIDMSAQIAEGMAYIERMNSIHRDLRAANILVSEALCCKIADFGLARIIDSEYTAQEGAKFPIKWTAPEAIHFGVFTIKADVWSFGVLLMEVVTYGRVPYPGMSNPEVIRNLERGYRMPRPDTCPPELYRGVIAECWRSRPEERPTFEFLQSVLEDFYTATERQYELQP
Sequence of Protein-tyrosine kinase 6 (Homo sapiens) (Q13882 whole entry, looked up): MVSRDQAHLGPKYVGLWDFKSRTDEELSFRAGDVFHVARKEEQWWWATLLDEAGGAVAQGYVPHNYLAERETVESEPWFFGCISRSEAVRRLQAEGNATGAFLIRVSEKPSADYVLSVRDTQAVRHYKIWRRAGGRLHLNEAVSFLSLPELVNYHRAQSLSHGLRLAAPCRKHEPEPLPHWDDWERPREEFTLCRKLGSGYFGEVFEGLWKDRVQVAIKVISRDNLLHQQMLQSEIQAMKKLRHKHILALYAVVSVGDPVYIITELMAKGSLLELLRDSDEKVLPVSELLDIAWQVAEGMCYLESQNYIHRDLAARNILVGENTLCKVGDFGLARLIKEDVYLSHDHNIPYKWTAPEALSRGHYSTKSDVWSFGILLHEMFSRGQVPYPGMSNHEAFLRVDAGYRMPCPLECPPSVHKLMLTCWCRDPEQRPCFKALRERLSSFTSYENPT

Structure (SMILES)	residual activity [1] [%]	residual activity [2] [%]	residual activity [3] [%]	residual activity [4] [%]	residual activity [5] [%]	residual activity [6] [%]	residual activity [7] [%]	residual activity [8] [%]	residual activity [9] [%]	residual activity [10] [%]
Cn1cnc2cc3c(Nc4cccc(Br)c4)ncnc3cc21	80	52	77	57	78	55	67	44	50	18
Cc1nc(-c2ccccc2)c(-c2ccncc2)o1	93	81	112	79	59	43	91	83	95	80
O=C1Nc2ccc(Br)cc2/C1=C\c1cc2c([nH]1)CCCC2	82	69	72	62	107	107	–	109	82	38
N#Cc1cnc2cnc(NCc3cccnc3)cc2c1Nc1ccc(F)c(Cl)c1	71	54	19	22	–	–	70	58	4	3
COc1cc2ncnc(Nc3ccc(NC(=O)c4ccccc4)cc3)c2cc1OC	44	4	99	40	35	10	90	68	20	2
CC(=O)O/N=C1\C(=C2\C(=O)Nc3cc(Br)ccc32)Nc2ccccc21	89	82	77	44	99	77	25	4	19	3
COc1ccc(C(=O)Nc2sc3c(c2C(N)=O)CCCC3)cc1OC	97	76	76	76	108	114	84	118	109	94
Cc1cccc(-c2[nH]c(C(C)(C)C)nc2-c2ccc3c(c2)OCO3)n1	–	82	87	81	–	102	–	–	–	106
Cn1nc2c3c(cccc31)C(=O)c1ccccc1-2	72	58	90	63	103	–	94	76	111	91
COc1ccc(S(=O)(=O)N(CCO)c2ccccc2CN(C)C/C=C/c2ccc(Cl)cc2)cc1	83	88	107	82	100	88	–	93	99	58
CC[n+]1c(/C=C/N(C)c2ccccc2)n(-c2ccccc2)c2ccc(-c3nc4ccccc4s3)cc21	107	93	134	58	109	94	87	58	100	55
c1ccc2c(-c3ccncc3)c[nH]c2c1	66	46	81	75	95	75	99	–	–	107
COc1ccc(OC)c2c(=S)c3ccccc3[nH]c12	78	75	96	83	104	104	96	82	111	96
N#CC(C#N)=C(N)/C(C#N)=C/c1ccc(O)cc1	–	–	92	87	–	–	94	118	–	–
O=C(O)c1ccc2c3c1cccc3c(=O)n1c3ccccc3nc21	82	43	61	35	110	105	88	83	99	81
O=[N+]([O-])c1ccc(-c2nc(-c3ccc(F)cc3)c(-c3ccncc3)[nH]2)cc1	107	92	120	106	36	31	91	56	110	98
CO[C@@H]1[C@H](N(C)C(=O)c2ccccc2)C[C@H]2O[C@]1(C)n1c3ccccc3c3c4c(c5c6ccccc6n2c5c31)C(=O)NC4	62	20	14	9	98	93	60	35	7	5
N#CCCc1ccc2c(c1)-c1[nH]c3ccc([N+](=O)[O-])cc3c1CC(=O)N2	63	22	57	35	–	–	79	66	24	11
COc1cc2ncnc(N3CCN(C(=O)Nc4ccc(Oc5ccccc5)cc4)CC3)c2cc1OC	71	25	71	60	98	98	92	112	100	72

Structure (SMILES)	residual activity [1] [%]	residual activity [2] [%]	residual activity [3] [%]	residual activity [4] [%]	residual activity [5] [%]	residual activity [6] [%]	residual activity [7] [%]	residual activity [8] [%]	residual activity [9] [%]	residual activity [10] [%]
CCN(CC)CCCCN1c2ccccc2Oc2ccc(Cl)cc21	108	92	88	83	118	108	78	109	110	88
CN(C)CCCn1cc(C2=C(c3c[nH]c4ccccc34)C(=O)NC2=O)c2ccccc21	109	72	70	39	110	89	89	72	65	13
Cc1cc(Nc2nc(-c3ccccc3)nc3ccccc23)n[nH]1	7	4	33	3	40	4	19	0	9	1
CN(C)c1ccc(/C=C2\C(=O)Nc3ccccc32)cc1	88	39	78	49	112	97	113	86	87	62
Cc1cncc2cccc(S(=O)(=O)N3CCCN(C(=O)CN)C[C@H]3C)c12	5	1	88	74	–	–	–	–	122	75
O=c1c2ccccc2[nH]c(=S)n1CCN1CCC(=C(c2ccc(F)cc2)c2ccc(F)cc2)CC1	110	84	103	89	112	95	90	123	101	66
O=C1c2ccccc2-[n+]2ccc3c([nH]c4ccccc43)c21	83	72	73	62	97	80	94	87	95	76
O=C1NC(=O)c2c1c1c3ccccc3[nH]c1c1[nH]c3cc(Br)ccc3c21	89	59	94	80	105	100	79	68	102	85
O=C(Nc1cccc(Nc2nccc(Nc3cccc(C(F)(F)F)c3)n2)c1)C1CC1	69	62	79	81	40	46	53	6	77	57
Cc1ccc(NC2=CC(=O)c3sc(C)nc3C2=O)cc1	85	85	103	112	111	108	93	86	112	96
COc1cc2ncc(-c3ccccc3)nc2cc1OC	–	–	96	84	–	–	–	–	–	–
CCC(=O)Nc1ccc2ncnc(Nc3cccc(Br)c3)c2c1	94	80	83	80	80	60	95	78	112	80
c1ccc(-c2n[nH]cc2-c2ccnc3ccccc23)nc1	100	66	65	80	93	37	102	100	102	59
Cc1cc2ncc(-c3ccccc3)nc2cc1C	104	87	100	88	103	101	94	105	–	95
c1ccc(-c2n[nH]c3c2oc2ccccc23)cc1	–	–	81	73	–	–	–	–	98	49
Cn1cc(/C=C2\C(=O)Nc3ccc(S(N)(=O)=O)cc32)c2ccccc21	40	39	13	27	97	101	19	5	9	3
O=C1NC(=O)/C(=C\c2ccc3nccnc3c2)S1	106	59	75	54	99	103	99	93	114	79
Nc1cccc(-c2cc3c(Oc4cccc(O)c4)ncnc3[nH]2)c1	72	20	101	39	0	0	21	-1	7	1
